High-throughput results as filed in PubChem.
N370S GC mod: qHTS Assay for Inhibitors and Activators of N370S glucocerebrosidase as a Potential Chaperone Treatment of Gaucher Disease; Lysosomal acid glucosylceramidase (Homo sapiens), P04062; N370S GC spleen homogenate, 4MU-glucoside fluorescence; Potency, µM (titrated, usually from 59.4 µM), inactives show top-dose activity change, negative = inhibition, most hits filed as inhibitors; 330,000 tested, 0.092% active; AID 2101, 2009;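 also: potency is read from the fitted curve at half-maximal effect; 0% = full enzyme activity and -100% = no enzyme basal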
rTrxR1 inhibitor: qHTS Assay for Inhibitors of Mammalian Selenoprotein Thioredoxin Reductase 1 (TrxR1): qHTS | AID 588453, 2011 | 390,000 tested, 1% active | recombinant rTrxR1, NADPH fluorescence consumption, selenite substrate | Thioredoxin reductase 1, cytoplasmic (Rattus norvegicus), O89049 | Potency, µM (doses to about 114 µM), for the others: at the top dose activity change, negative = inhibition, usual class: inhibitors; also: potency is read from the fitted curve at half-maximal effect; % is scaled to controls: 0 for no effect and ±100 for the full control effect; nearly all actives have a fitted effect of over 65% in size
Target sequence (O89049 whole entry, looked up): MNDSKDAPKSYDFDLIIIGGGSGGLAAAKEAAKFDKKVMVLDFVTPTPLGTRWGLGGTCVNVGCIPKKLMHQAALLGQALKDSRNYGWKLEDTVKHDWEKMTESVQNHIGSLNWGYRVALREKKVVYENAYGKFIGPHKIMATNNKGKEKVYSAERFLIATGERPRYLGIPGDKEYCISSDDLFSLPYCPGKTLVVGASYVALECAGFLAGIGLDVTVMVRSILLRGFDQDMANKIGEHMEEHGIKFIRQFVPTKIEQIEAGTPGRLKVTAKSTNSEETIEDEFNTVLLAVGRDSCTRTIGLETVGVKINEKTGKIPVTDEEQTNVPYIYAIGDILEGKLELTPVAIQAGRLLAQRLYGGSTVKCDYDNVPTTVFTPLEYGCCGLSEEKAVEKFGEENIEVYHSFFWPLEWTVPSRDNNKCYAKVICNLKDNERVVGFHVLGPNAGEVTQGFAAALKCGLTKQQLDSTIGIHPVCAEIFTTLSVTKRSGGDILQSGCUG
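Rat TrxR1 (90 nM in the dispensed reagent) was pre-reduced with 400 uM NADPH for 5 min at room temperature, then incubated with compound for 15 min. After 400 uM selenite was added, NADPH fluorescence (Ex 340/Em 450 nm) was followed for 8 min.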
AT treatment: qHTS Assay for Identifying a Potential Treatment of Ataxia-Telangiectasia | AID 485349, 2010 | 320,000 tested, 0.19% active | F2112 A-T fibroblasts, KAP-1 phosphorylation AlphaLISA; neocarzinostatin DNA damage 30 min before lysis | Potency, µM (series often up to 57.5 µM), without a hit: top-dose activation, actives largely listed as activators; also: potency is read from the fitted curve at half-maximal effect; % of control where 0% means no effect; nearly all actives have a fitted effect of over 45% in size
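hTERT-immortalized A-T patient fibroblasts (F2112), 500 cells/well in OPTI-MEM, 1% FBS, got compounds for 60 min, then NCS for 30 min at 37C. Lysates were then assayed for phospho-KAP-1 by AlphaLISA (anti-pKAP1 donor, anti-KAP1 acceptor beads), 6 hr at 25C.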
TrxR1 substrate: qHTS Assay for Substrates of Mammalian Selenoprotein Thioredoxin Reductase 1 (TrxR1): qHTS | 390,000 tested, 0.01% active | AID 588456, 2011 | Potency, µM (series often up to 114 µM), for the others: at the highest dose activity change, negative = substrate turnover | purified TrxR1 substrate turnover, NADPH consumption readout | Thioredoxin reductase 1, cytoplasmic (Rattus norvegicus), O89049; also: potency is read from the fitted curve at half-maximal effect; % is scaled to controls: 0 for no effect and ±100 for the full control effect; nearly all actives have a fitted effect of over 50% in size
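Rat TrxR1, dispensed at 90 nM, was prereduced with 400 uM NADPH (final) for 5 min at ~22 deg C, then incubated with compound 15 min before 400 uM selenite. A first-read NADPH fluorescence drop versus no-compound background flagged substrates.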
Pin1 inh: qHTS Assay to Find Inhibitors of Pin1 | Potency, µM (doses to about 115 µM), without a hit: at the top dose activity, negative = inhibition, hits mostly inhibitors | 390,000 tested, 0.009% active | Pin1 FP peptide displacement, HiFluor488, 10 min | AID 504891, 2011; active = well fitted inhibition curve with a large enough effect in the polarisation, with a control signal flat, not every such curve was filed as active; inconclusive = small, poorly fitted or top-dose-only effect, or effect the other way, or a change in a side signal; inactive = no such curve, though single readings can be large or run the other way; the % refers to the polarisation; also: potency is read from the fitted curve at half-maximal effect; % is scaled to controls: 0 for no effect and ±100 for the full control effect
Target sequence (Q13526 whole entry, looked up): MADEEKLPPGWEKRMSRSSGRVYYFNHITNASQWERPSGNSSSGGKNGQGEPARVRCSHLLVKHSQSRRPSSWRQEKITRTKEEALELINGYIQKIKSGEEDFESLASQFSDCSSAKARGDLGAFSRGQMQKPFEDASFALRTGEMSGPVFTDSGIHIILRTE
Akt phos inh: HTS Assay for Inhibitors of Akt Phophorylation: Primary Screen. Neuro2A IGF-stimulated pAkt S473 HTRF, 20 min; hits give low values. activity change, % for hits at 50 µM. 360,000 tested, 0.32% active; in the data active = activity change below about -80%; inconclusive = mostly about -51% to -80%; also: % is scaled to controls: 0 for no effect and ±100 for the full control effect
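Neuro2A cells in DMEM with 0.5% FBS, overnight at 37 deg C, given compound at single 50 µM final, then IGF (6 nM final) for 20 min at 37 deg C. Lysed; phospho-Akt Ser473 by HTRF after 24 h, 665/615 ratio.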
The depositor's hits bear a star; i = inactive; u = inconclusive; x = no result given; ! = a repeat was not active; [ ] = remark or other dose. Compounds with a hit are over-represented: about 1.4% of the library has one in this group of screens. Unless noted, calls follow the shape of the dose curve; as a rule, active = well fitted curve in the direction sought with a large enough effect; inconclusive = small, poorly fitted or top-dose-only effect, or another doubt; inactive = no such curve, though single readings can be large; an effect the other way counts as inactive or inconclusive.

SMILES | N370S GC mod | rTrxR1 inhibitor | AT treatment | TrxR1 substrate | Pin1 inh | Akt phos inh
CCOc1ccc(/C=C/c2nc(C#N)c(NCCCOC)o2)cc1 | u | 17.2%[57.1 µM] | 8.8% | 43.0%[57.1 µM] | -4.9% | i
Cc1cc(C)c2c(CC(=O)N(Cc3ccc(N(C)C)cc3)Cc3ccco3)coc2c1 | x | 7.8% | x | -11.2% | 11.0% | x
CS(=O)(=O)c1ccc(Sc2nc3ccccc3s2)c([N+](=O)[O-])c1 | -6.7% | 39.8µM* | -0.1% | -4.5% | -5.3% | i
O=C(CSc1ccc(-c2ccco2)nn1)N1CCCC1 | -4.3% | 44.7µM* | -4.2% | 2.0% | -0.7% | i
Cc1cc(C)c2[nH]c(=O)c(C(c3nnnn3CC3CCCO3)N3CCC(C)CC3)cc2c1 (stereo not given) | 1.0% | 20µM* | 1.8% | 7.2%[57.1 µM] | 9.8% | i
Cc1cccc(C)c1NC(=O)c1nc(S(=O)(=O)Cc2ccccc2F)ncc1Cl | x | 4.47µM* | x | 9.2% | x | x
CN(C(=O)COC(=O)c1ccc2c(c1)NC(=O)CS2)C1CCS(=O)(=O)C1 (stereo not given) | -9.4% | 8.8% | 12.0% | -1.4% | -9.2% | -108.0%*
O=C(/C=C/c1ccco1)Nc1nc(-c2ccccn2)cs1 | -9.2% | 14.1µM* | -2.2% | 9.1%[0.0914 µM] | x | i
CC(OC(=O)CN(C)S(=O)(=O)c1ccc(Cl)cc1)C(=O)Nc1cccc(Cl)c1 (stereo not given) | 2.9% | 23.3% | 2.6% | 6.2% | 25.9% | -98.5%*
COc1ccc(CC(=O)Nc2nnc(SCc3ccccc3)s2)cc1S(=O)(=O)N1CCOCC1 | 4.5% | 4.6%[57.1 µM] | 3.2% | 1.6%[57.1 µM] | 27.1% | -110.2%*
c1ccc(-c2nc3nc4ccccc4nc3n2Cc2ccco2)cc1 | 16.6% | 31.6µM* | 17.9% | 8.8%[57.1 µM] | 0.3% | i
O=[N+]([O-])c1ccc2c(c1)Cc1cc(F)ccc1-2 | x | 18.7% | x | -2.9% | -3.1% | i
Cc1ccc(C(=O)N2CCN(c3ccc(F)cc3)CC2)cc1S(=O)(=O)N1CCCCC1 | -14.6% | -9.8% | 7.8% | -0.2% | -3.3% | i
CC(C)CN1C(=O)/C(=C/c2cccs2)NC1=S | 28.4% | 14.1µM* | -5.8% | -2.9% | -2.9% | i
CN1CCN(c2cc(=O)n(Cc3ccc(F)cc3)c(=O)[nH]2)CC1 | 0.4% | 14.1µM* | 10.7% | 1.1%[57.1 µM] | -2.8% | i
O=C(c1cc2ccccc2oc1=O)N(Cc1ccccc1)Cc1ccc2c(c1)OCO2 | 9.6% | 5.4% | 1.4% | -4.7% | 1.3% | -123.8%*
C=CCn1c(SCC(=O)NCc2ccco2)nnc1-c1ccc2ccccc2n1 | 5.7% | 79.4µM* | -2.9% | -7.3% | u | i
Cc1ccc(C)n1-c1sc2c(c1C(=O)O)CCCC2 | 20.7% | 5.0%[57.1 µM] | -6.5% | -2.8%[57.1 µM] | u | i
O=C(COc1ccccc1C(=O)Nc1ccccc1)Nc1ccc2ccccc2c1 | x | 13.8% | x | 3.4% | x | x
COc1cc(NC(=O)CC2C(=O)N(c3cccc(C)c3)C(=O)N2Cc2ccco2)cc(OC)c1 (stereo not given) | x | -16.7% | x | -6.3% | 4.3% | x
CCN(CC)c1ccc(NC(=O)CCS(=O)(=O)c2cccc3nsnc23)c(C)c1 | -9.9% | 79.4µM*! | 6.3% | -3.5% | -4.6% | i
O=C(O)CCSc1ccc([N+](=O)[O-])cc1[N+](=O)[O-] | -2.8% | 70.8µM* | -3.4% | -2.7% | -1.3% | i
CC(C)(C)c1ccc(Cn2cnc3c(cnn3C(C)(C)C)c2=O)cc1 | x | 13.3% | x | -1.3% | x | x
CC(C)(C)c1ccccc1Nc1nc(C#N)nc(NC2CCCC2)n1 | x | x | x | x | 6.9% | x
O=C(CCl)N1c2ccccc2OCC1c1ccccc1 (stereo not given) | 5.4% | 2.24µM* | 2.6% | 5.2% | 8.3% | i
SMILES | N370S GC mod | rTrxR1 inhibitor | AT treatment | TrxR1 substrate | Pin1 inh | Akt phos inh
COC(=O)C[C@H]1c2ccccc2S(=O)(=O)N1c1ccc(N(C)C)cc1 | x | -14.0% | x | 0.4% | x | x
O=C1CCc2cc(S(=O)(=O)Nc3ccc(Cl)cc3)ccc2N1 | x | x | x | x | -0.2% | x
O=C1C=CC(=Nc2ccc(F)cc2)O1 | x | 7.08µM* | x | 0.5% | -2.4% | i
COc1ccc(C=C2C=C(C(C)(C)C)C(=O)C(C(C)(C)C)=C2)cc1OC | -0.6% | 11.2µM* | u | 1.0% | -9.2% | i
CCCCc1cc(=O)oc2c(CN3CCN(C)CC3)c(O)ccc12 | u | u | 42.9% | i | -5.6% | i
Cc1cc2n(n1)SC(Nc1cc(Cl)ccc1Cl)N2 (stereo not given) | 6.2% | 7.08µM* | 2.3% | 1.3% | -5.8% | i
CCC(=O)Nc1nn(C)c2nc3c(C)cccc3cc12 | 6.3% | 9.8% | 26.1% | 12.1% | u | -113.2%*
CCCC(=O)OCCNc1cc(Sc2nccn2C)c2nonc2c1[N+](=O)[O-] | -17.5% | 0.562µM* | -13.0% | 1.3% | 4.3% | i
Cc1ccc(CNC(=O)CCS(=O)(=O)c2ccc(Br)s2)cc1 | -3.7% | 8.0%[57.1 µM] | 5.1% | -11.5% | 5.0% | i
Cc1nnnn1/C(=C\c1ccccc1)C(=O)OCC(=O)Nc1ccc(Cl)cc1F | 0.7% | u | 2.1% | 9.9% | -8.8% | i
CCOC(=O)c1cnn(-c2ccc(C(=O)Nc3cccc(C(C)=O)c3)cc2)c1N | x | 17.4%[57.1 µM] | x | 0.7%[57.1 µM] | 1.7% | x
O=C(CC1OC(=O)c2ccccc21)Nc1ccccc1N1CCOCC1 (stereo not given) | 2.5% | 10.0%[57.1 µM] | -1.5% | -6.4% | -9.3% | i
CC(C)(C)c1cc(C(=S)N2CCN(CCO)CC2)cc(C(C)(C)C)c1O | 17.8µM* | -7.3% | -12.9% | 7.3% | 3.9% | i
N#Cc1nc(-c2ccccc2)cc(-c2ccccc2)n1 | x | 8.1% | x | 6.2% | x | x
O=C(NCc1cccnc1)/C(=C/c1ccc(-c2ccc(Cl)cc2)o1)S(=O)(=O)c1ccccc1 | -15.0% | 5.01µM* | 14.7% | -2.0% | 45.2% | i
